Measured values as given in PubChem BioAssay.
Calls of active or inactive are those of the source.

Columns and labels:
[1] = target: Albumin (Bos taurus) (UniProt P02769); test: bovine serum albumin binders on microarray, profiling panel, artefact control for SMM control protein annotation, biochemical, small-molecule microarray, Alexa647 label, 635/667 nm fluorescence (AID 1118); details: BSA-A647 binding, fluorescence 635 nm, higher = more signal;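 also: score merges 667 nm emission intensity and signal-to-noise per printed compound spot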
[2] = small-molecule microarray binders of probe aXIP, primary screen, biochemical, NeuroSMM set, 635/667 nm fluorescence (AID 1119); details: higher = more signal, called active from +8 up or from −8 down;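 also: probe is the protein aXip251-270 applied at 1 µg/mL to compound-printed slides; binding of probe to printed compounds measured as 667 nm fluorescence plus signal to noise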
[3] = small-molecule binders of probe aNOTCH3, primary screen, biochemical, small-molecule microarray, 635/667 nm fluorescence (AID 1120); details: higher = more signal;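 also: probe is a biotin-tagged antibody raised against NOTCH3 rather than NOTCH3 protein; score merges spot fluorescence near 667 nm with spot signal to noise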
[4] = small-molecule binders of probe aNOTCH2, primary screen, biochemical, small-molecule microarray, 635/667 nm fluorescence (AID 1121); details: higher = more signal;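 also: score merges feature fluorescence read at 667 nm with its signal to noise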
[5] = target: Carbonic anhydrase 2 (Homo sapiens) (UniProt P00918); test: CAII small-molecule binders, profiling panel, biochemical, small-molecule microarray, Alexa647-labelled CAII (AID 1122); details: CAII-A647 binding fluorescence, higher = more signal
[6] = COS7 lysate on small-molecule microarray, probe aHis, 635 nm (AID 1123); details: COS7 cell lysate, fluorescence, higher = more signal;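 also: z-score combines 667nm fluorescence intensity with signal-to-noise per printed compound spot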
[7] = compound binding in COS7 lysate, probe aLAP1, primary screen, cell lysate, small-molecule microarray (AID 1124); details: probe aLAP1, fluorescence, higher = more signal;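 also: lysate comes from COS7 cells expressing LAP1 and is applied at 0.3 µg/mL; score merges spot fluorescence near 667 nm with signal-to-noise over triplicate slides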
[8] = test system: Sam68 (KHDRBS1); test: Sam68 small-molecule binders, primary screen, biochemical, small-molecule microarray, 635 nm fluorescence (AID 1125); details: small-molecule microarray binding, higher = more signal;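 also: score merges 667 nm channel intensity with signal to noise over triplicate slides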
[9] = test system: Chordin-like protein 2 (CHRDL2); test: CHRDL2 small-molecule binders, primary screen, biochemical, small-molecule microarray, 635 nm fluorescence (AID 1126); details: small-molecule microarray binding, fluorescence 635 nm; higher = more signal;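 also: printed compound slides probed with Chrdl2 protein at 4 µg/mL for 1 h at 4 C; score merges 667 nm emission intensity with signal to noise over three replicate slides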
[10] = target: Concanavalin-A (Canavalia ensiformis) (UniProt P02866); test: ConA small-molecule binders, primary screen, artefact control for SMM control protein annotation, biochemical, small-molecule microarray, Alexa647 label, 635 nm (AID 1127); details: ConA-A647 binding fluorescence, higher = more signal;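 also: z combines 667 nm emission intensity with signal-to-noise across three replicate slides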
Sequence of Concanavalin-A (Canavalia ensiformis) (P02866 whole entry, looked up): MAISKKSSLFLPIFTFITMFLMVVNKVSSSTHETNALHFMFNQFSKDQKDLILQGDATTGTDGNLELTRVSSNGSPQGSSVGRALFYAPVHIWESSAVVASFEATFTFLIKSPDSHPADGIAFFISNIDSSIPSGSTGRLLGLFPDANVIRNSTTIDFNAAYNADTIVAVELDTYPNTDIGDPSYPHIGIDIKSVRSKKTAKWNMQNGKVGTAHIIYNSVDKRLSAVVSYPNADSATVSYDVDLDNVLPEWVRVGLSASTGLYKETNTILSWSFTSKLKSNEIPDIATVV

Sequence of Albumin (Bos taurus) (P02769 whole entry, looked up): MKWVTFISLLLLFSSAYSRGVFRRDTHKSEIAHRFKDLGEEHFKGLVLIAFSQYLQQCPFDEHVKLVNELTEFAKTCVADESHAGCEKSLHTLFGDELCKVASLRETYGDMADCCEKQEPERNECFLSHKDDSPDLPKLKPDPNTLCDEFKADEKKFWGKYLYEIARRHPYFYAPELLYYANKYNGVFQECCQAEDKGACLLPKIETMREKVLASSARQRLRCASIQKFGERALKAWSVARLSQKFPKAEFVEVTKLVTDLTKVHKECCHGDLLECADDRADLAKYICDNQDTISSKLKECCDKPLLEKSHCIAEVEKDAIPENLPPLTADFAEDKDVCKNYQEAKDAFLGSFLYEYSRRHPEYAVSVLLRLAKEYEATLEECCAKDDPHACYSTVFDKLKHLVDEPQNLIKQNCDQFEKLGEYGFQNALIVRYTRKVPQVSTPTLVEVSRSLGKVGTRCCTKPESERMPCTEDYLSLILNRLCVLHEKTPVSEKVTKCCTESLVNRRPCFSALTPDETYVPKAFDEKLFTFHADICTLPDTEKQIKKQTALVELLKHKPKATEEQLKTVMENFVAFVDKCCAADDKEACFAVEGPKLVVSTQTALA

Row | SMILES | composite z-score [1] | composite Z-score [2] | composite z-score [3] | composite z-score [4] | composite z-score [5] | composite z-score [6] | composite z-score [7] | composite z-score [8] | composite z-score [9] | composite z-score [10]
1 | CN1C2C=C(CCCO)C(C3C(=O)N(C(N)=O)C(=O)C32)C1c1ccc(CN2CCCC2)cc1 (stereo not given) | -1.07 | -0.275 (inactive) | -0.326 | -0.152 | -0.452 | -0.0732 | -0.579 | -1.18 | -0.686 | -0.34
2 | C=C(COC)/C(=C/C[C@@H](OC(C)=O)c1ccc(OCCO)cc1)c1cc(C(=O)OC)ccc1OC | 0.616 | -0.064 (inactive) | 0.0873 | -0.118 | 0.591 | 0.669 | -0.413 | 1.27 | 0.784 | 0.699
3 | [N-]=[N+]=Nc1ccccc1C[C@]1(C(=O)NCC(O)CO)N=C(c2ccc(OCCCO)cc2)O[C@H]1c1ccccc1N=[N+]=[N-] (stereo not given in full) | 0.376 | 0.045 (inactive) | 0.0151 | 0.0809 | 0.391 | 1.69 | -0.352 | 0.431 | -0.424 | -0.899
4 | CN1C(=O)C2C=CC(C(O)c3ccccc3)N(Nc3ccccc3)C2C1=O (stereo not given) | 0.761 | 0.131 (inactive) | -0.128 | -0.0543 | 0.78 | 2.45 | 0.119 | -0.0508 | -1.02 | 0.142
5 | COc1ccc(C(O)C2C=CC3C(=O)NC(=O)C3N2Nc2ccccn2)cc1 (stereo not given) | -0.131 | 0.841 (inactive) | 0.0256 | 0.0308 | 0.482 | 1.39 | 0.348 | -0.183 | 1 | -0.0999
6 | CN1C(=O)C2C=CC(C(O)Cc3ccccc3)N(Nc3ccccc3)C2C1=O (stereo not given) | 0.554 | -0.193 (inactive) | -0.0311 | -0.0196 | 0.589 | 3.06 | -0.333 | -0.0158 | -0.513 | 0.672
7 | CCOC(=O)C[C@H]1[C@H](OC(=O)c2cc3ccccc3oc2=O)[C@@H](NC(=O)Cc2ccc(OC)cc2)c2cc(OCCCO)ccc2N1C(=O)c1ccccc1 | 0.722 | 0.311 (inactive) | -0.0324 | -0.0986 | 0.091 | 0.386 | -0.0727 | 0.687 | 0.328 | -0.256
8 | CCCN1C(=O)[C@]2(CCS(=O)(=O)c3ccccc3)N=C(c3ccc(OCCCO)cc3)O[C@@H]2c2ccccc21 | 0.414 | -0.0745 (inactive) | -0.0328 | -0.0995 | 0.276 | 1.15 | -0.031 | 1.29 | 0.359 | 0.414
9 | CN(C)CCCCCCNC(=O)[C@@H]1C[C@@H]2C(=O)N[C@@H](CCCCN)C(=O)N2[C@@H]1c1cccc(OCCO)c1 | 1.05 | 7.35 (inactive) | 1.79 | 0.72 | 0.92 | 2.35 | 1.2 | 1.32 | 1.2 | 1.24
10 | COC(=O)c1c(CC[C@@H](CO)NC(=O)N[C@H](Cn2cc(Cc3ccccc3)nn2)C(C)C)oc(C(C)=O)c1C(=O)OC | 0.0007 | 0.255 (inactive) | -0.0159 | -0.202 | 0.43 | 0.889 | 0.0096 | 0.709 | 0.0618 | 0.321
11 | NCCCCCNC(=O)[C@@H]1C[C@@H]2C(=O)NCC(=O)N2[C@@H]1c1ccc(O)cc1 | 0.802 | 0.126 (inactive) | -0.0889 | -0.108 | 0.558 | 0.899 | 0.249 | 1.31 | 0.831 | 1.06
12 | COCCOC(=O)N1C(=O)[C@@]2(c3cc(C#CCCO)ccc31)[C@H](C(=O)N1CCN(c3ncccn3)CC1)[C@H]1C(=O)O[C@H](c3ccccc3)[C@H](c3ccccc3)N1[C@@H]2c1ccccc1OCCO | 0.922 | -0.07 (inactive) | 0.195 | -0.134 | 0.582 | 1.76 | 0.186 | 1.31 | 0.207 | 1.14
13 | CCCCN1CC=CC23O[C@@H]4C=CCOC(=O)[C@@H]4[C@H]2C(=O)N(CCCCCO)[C@@H]3C1=O (stereo not given in full) | 0.914 | 0.102 (inactive) | -0.199 | -0.0422 | 0.858 | 1.8 | 1.3 | -0.445 | -0.769 | -1.08
14 | COCCOC(=O)N1C(=O)[C@@]2(c3cc(C#Cc4ccc(OC)cc4)ccc31)[C@H](C(N)=O)[C@H]1C(=O)O[C@H](c3ccccc3)[C@H](c3ccccc3)N1[C@@H]2c1ccccc1OCCO | 0.73 | 0.611 (inactive) | 0.293 | 0.151 | 0.653 | 2.54 | 1.11 | 1.3 | 0.565 | 1.17
15 | CC(C)(C)OC(=O)CC[C@@]1(C(=O)NCCN2CCOCC2)N=C(c2ccc(OCCCO)cc2)O[C@@H]1c1ccccc1N=[N+]=[N-] | 0.641 | 0.393 (inactive) | 0.375 | 0.103 | 0.742 | 1.81 | 0.0412 | 1.33 | 0.178 | 0.289
16 | O=C(NCc1ccccc1)[C@@]1(Cc2ccccc2)N=C(c2ccc(OCCCO)cc2)O[C@H]1c1ccccc1 | 0.974 | 0.1 (inactive) | 0.261 | 0.349 | 0.617 | 2.41 | 1.4 | 1.31 | -1.46 | 1.15
17 | C=CCOC(=O)[C@H]1[C@@H]2C(=O)O[C@@H](c3ccccc3)[C@@H](c3ccccc3)N2[C@@H](c2ccc(OCCOC(=O)[C@H]3C[C@H]4C(=O)N[C@@H](CC(C)C)C(=O)N4[C@H]3c3ccc(O)cc3)cc2)[C@]12C(=O)Nc1ccc(I)cc12 | -0.262 | 0.672 (inactive) | 0.17 | -0.117 | 0.597 | 1.77 | 0.818 | 1.28 | 1.37 | 1.16
